# In PubChem BioAssay (NCI):
# “And” between values parts separate entries of the source, which are not always exact repeats. Equal entries are not always repeated. About 83,000 compounds went through this panel and 20% of them were active in at least one assay; those are over-represented in the sample as a whole.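 Results are percent growth after 48 hours of single-concentration exposure. 100 means growth as in untreated cells, lower positive values show inhibition; negative values down to -100 show cell death.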 The source made the active and inactive calls. The calls were made as follows: active = growth percent below 10; inactive = the rest.
# Test system: OVCAR-4 ovarian
# Test: NCI-60 one-dose screen, 48 h (100 = growth as untreated, 0 = no growth, -100 = all killed)
# Conditions: 10 µM unless noted
row,Structure (SMILES),growth
1,O=C(O)C1C2CCC1C(O)C2 (stereo not drawn),106% (inactive) and 108% (inactive)
2,C=C1CC[C@@H]2[C@](C)(COC(C)=O)[C@H](OC(C)=O)CC[C@@]2(C)[C@@H]1CC(Nc1ccc(S(=O)(=O)Nc2nccs2)cc1)C1=CCOC1=O (stereo partly drawn),38% (inactive)
3,Nc1nc(Nc2ccc(F)cc2)nn1C(=O)c1cc(Cl)ccc1Cl,92.8% (inactive)

# Test system: SK-OV-3 ovarian
# Test: as above
# Conditions: 10 µM unless noted
row,Structure (SMILES),growth
1,CN(C)C(=O)c1cc2cnc(Nc3ccc(-c4csc5c(=S)cc(N6CCOCC6)oc45)cc3)nc2n1C1CCCC1,16.4% (inactive)
2,CN1CCN(c2ccc(/C=C/C(=O)c3ccc(O)cc3)cc2)CC1,105% (inactive)
3,CCCCC(NC(=O)CN1C(=O)/C(=C/C(C)=C/c2ccccc2)SC1=S)C(=O)O (stereo not drawn),105% (inactive)
4,CC1(Cc2ccccc2)CC2=C(C(=O)O1)C(c1ccccc1)NC(=O)N2 (stereo not drawn),98.8% (inactive)
5,COc1ccc(-c2nc(Cl)c3c(C)nn(-c4ccc(F)cc4)c3n2)cc1,102% (inactive)
6,CCCCn1c(C(=O)c2c[nH]c3ccccc23)n[nH]c1=S,88.4% (inactive)
7,COc1ccc(/C=C2\COc3ccc(O)c(O)c3C2=O)c(OC)c1OC,67% (inactive)
8,C=C(CN1CC=CCC1)[C@@H]1CC[C@]2(COC(C)=O)CC[C@]3(C)[C@H](CC[C@@H]4[C@@]5(C)CC[C@H](O)C(C)(C)[C@@H]5CC[C@]43C)[C@@H]12,115% (inactive)
9,O=[N+]([O-])c1ccc(S(=O)Cc2ccccc2)c([N+](=O)[O-])c1 (stereo not drawn),104% (inactive) and 109% (inactive)
10,O=C(Cn1cc(CN2CCN(c3ccnc4cc(Cl)ccc34)CC2)nn1)Nc1cccc([N+](=O)[O-])c1,76.1% (inactive)
